Measured values reported in PubChem BioAssay (EPA / NIEHS).
“And” between values parts separate entries of the source, which are not always exact repeats. Identical values can stand only once. The source made the active and inactive calls. The calls were made as follows: active = hit-call score of the fitted dose curve at least 0.9, where 1 is the maximum; inconclusive = response in the unintended direction; inactive = score below 0.9.

These compounds were tested on rat CYP3A1, gene 25642 (assay: NVS_ADME_rCYP3A1: NovaScreen (NVS) CYP450-related Enzyme Activity (ADME) Assay for rat CYP3A1 (AID 2283126)).
Protocol: NVS_ADME_rCYP3A1 is a biochemical, single-readout assay that uses extracted gene-proteins in a cell-free assay. Measurements were taken 0.5 hour after chemical dosing in a 96-well plate.NVS_ADME_rCYP3A1 is one of one assay component(s) measured or calculated from the NVS_ADME_rCYP3A1 assay. It is designed to make measurements of enzyme activity, a form of enzyme reporter, as detected with fluorescence intensity signals by Fluorescence technology.Data from the assay component NVS_ADME_rCYP3A1 was analyzed into 1 assay endpoint. This assay endpoint, NVS_ADME_rCYP3A1, was analyzed in the positive analysis fitting direction relative to Acetonitrile as the negative control and baseline of activity. Using a type of enzyme reporter, loss-of-signal activity can be used to understand changes in the enzymatic activity as they relate to the gene Cyp3a23/3a1. Furthermore, this assay endpoint can be referred to as a primary readout, because this assay has produced multiple assay endpoints where this one serves a enzymatic activity function. To generalize the intended target to other relatable targets, this assay endpoint is annotated to the cyp intended target family, where the subfamily is xenobiotic metabolism.
Binding assays used specific radioligands (tritiated, iodinated) with non-radioactive competitive displacement ligands in agonist or antagonist protocols (as indicated) and various reference compounds and inhibitors to titrate specific binding to receptors and transporters. Most enzyme assays (CYPs, kinases, phosphatases, proteases, HDACs) used recombinant protein and specific substrates (fluorescence mostly, some colorimetric and radioactive) and inhibitors, followed by a biochemical separation of substrate and product. All assays for the biochemical HTS were initially run in duplicate at a single concentration (10 uM for CYP450 assays and 25 uM for all others). Assay-chemical combinations meeting a pre-defined threshold (e.g., 30% inhibition and other criteria defined below) were then run in singleton concentration-response format with maximum concentration of 20 uM for CYPs and 50 uM for all others. Each assay was run with positive and negative controls, and concurrent controls on every plate. The follow-up (secondary) screen tested active chemical-pairs in concentration series, as well as a few additional assays not tested in the primary screen, some selected negative inactives, and several cases re-run in the concentration series for confirmatory purposes.

Row | Compound | outcome | AC50
1 | COc1ccc(C(c2ccc(OC)cc2)C(Cl)(Cl)Cl)cc1 | inactive | 
2 | CCOP(=S)(OCC)SCn1c(=O)oc2cc(Cl)ccc21 |  | 1.16 µM (active)
3 | CCCC1COC(Cn2cncn2)(c2ccc(Cl)cc2Cl)O1 (stereo not drawn) |  | 2.08 µM (active)
4 | CON(C)C(=O)Nc1ccc(Cl)c(Cl)c1 | inactive | 
5 | Cc1ccc(-c2c(Cl)nc(C#N)n2S(=O)(=O)N(C)C)cc1 |  | 2.88 µM (active)
6 | CC1COC(Cn2cncn2)(c2ccc(Oc3ccc(Cl)cc3)cc2Cl)O1 (stereo not drawn) |  | 0.628 µM (active)
7 | COC(=O)N(OC)c1ccccc1COc1ccn(-c2ccc(Cl)cc2)n1 |  | 1.29 µM (active)
8 | COc1nc(C)nc(NC(=O)NS(=O)(=O)c2ccccc2CCC(F)(F)F)n1 |  | 7.5 µM (active) and 7.14 µM (active) and 7.37 µM (active)
9 | CCON=C(CC)C1=C(O)CC(c2c(C)cc(C)cc2C)CC1=O (stereo not drawn) |  | 4.22 µM (active)
10 | CNC(=S)S | inactive | 
11 | COP(=S)(OC)Oc1nc(Cl)c(Cl)cc1Cl | inactive | 
12 | CCOC(=O)CC(SP(=S)(OC)OC)C(=O)OCC (stereo not drawn) |  | 1.88 µM (active)
13 | CO/C=C(/C(=O)OC)c1ccccc1Oc1cc(Oc2ccccc2C#N)ncn1 |  | 5.8 µM (active)
14 | CCCCNC(=O)OCC#CI |  | 1.46 µM (active) and 4.29 µM (active)
15 | N#CC(CCc1ccc(Cl)cc1)(Cn1cncn1)c1ccccc1 (stereo not drawn) |  | 0.449 µM (active)
16 | CN(C)C(=S)SSC(=S)N(C)C |  | 3.2 µM (active)
17 | OC(c1ccc(Cl)cc1)(c1cncnc1)c1ccccc1Cl (stereo not drawn) |  | 2.92 µM (active)
18 | CCCN(CCC)c1c([N+](=O)[O-])cc(S(N)(=O)=O)cc1[N+](=O)[O-] |  | 1.24 µM (active)
